Screens from PubChem.
EBNA-1 inhibitor = EBNA-1 DNA-binding inhibitors, primary screen, biochemical, fluorescence polarization; inhibition, % at 14.8 µM; 300,000 tested, 0.34% active; in the data active = inhibition above about 28%
PP5 primary = PP5 phosphatase inhibitors, primary screen, biochemical, fluorescence; Serine/threonine-protein phosphatase 5 (Homo sapiens), P53041; purified PP5c, OMFP substrate fluorescence; inhibition, % at 6.7 µM; 320,000 tested, 0.18% active; AID 1987, 2009;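 active = inhibition above the campaign's mean inhibition across all tested compounds plus 3 SD, cut at about 9.5% in these data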
MsrA inh = bovine MsrA enzyme inhibitors, primary screen, biochemical, absorbance, HTS; Methionine sulfoxide reductase A (Bos taurus); purified bovine MsrA, absorbance read-out; inhibition, % at 15.5 µM; 360,000 tested, 0.75% active; AID 651718, 2012; in the data active = inhibition above about 4.5%
ZTA counter = ZTA (EBV) inhibition in EBNA-1 counter-screen; P03206; ZTA-DNA binding, fluorescence polarization; inhibition, % at 11 µM; 320,000 tested, 0.15% active; AID 2234; in the data active = inhibition above about 33%
Target sequence (P03206 whole entry, looked up): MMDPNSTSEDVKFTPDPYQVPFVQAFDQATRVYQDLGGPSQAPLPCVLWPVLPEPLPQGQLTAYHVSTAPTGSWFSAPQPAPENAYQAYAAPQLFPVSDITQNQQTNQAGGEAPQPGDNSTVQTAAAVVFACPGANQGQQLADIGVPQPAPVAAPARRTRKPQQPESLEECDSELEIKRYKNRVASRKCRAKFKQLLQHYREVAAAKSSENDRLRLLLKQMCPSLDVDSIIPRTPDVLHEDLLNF
MsrA act = bovine MsrA enzyme activators, primary screen, biochemical, absorbance, HTS; Methionine sulfoxide reductase A (Bos taurus); purified bovine MsrA, absorbance read-out; activation, % at 10.6 µM; 360,000 tested, 0.3% active; AID 602163, 2012; in the data active = activation above about 7.5%
PP1 inh = PP1-alpha phosphatase inhibitors, primary screen, counter-screen for PP5 inhibitor project, biochemical, fluorescence, OMFP substrate, single point; Serine/threonine-protein phosphatase PP1-alpha catalytic subunit (Homo sapiens), P62136; purified PP1alpha; inhibition, % at 6.7 µM; 320,000 tested, 0.9% active;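 active = inhibition above the mean inhibition of all tested compounds plus 3 SD, computed separately for each screening campaign, cut at about 15% in these data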
Target sequence (P62136 whole entry, looked up): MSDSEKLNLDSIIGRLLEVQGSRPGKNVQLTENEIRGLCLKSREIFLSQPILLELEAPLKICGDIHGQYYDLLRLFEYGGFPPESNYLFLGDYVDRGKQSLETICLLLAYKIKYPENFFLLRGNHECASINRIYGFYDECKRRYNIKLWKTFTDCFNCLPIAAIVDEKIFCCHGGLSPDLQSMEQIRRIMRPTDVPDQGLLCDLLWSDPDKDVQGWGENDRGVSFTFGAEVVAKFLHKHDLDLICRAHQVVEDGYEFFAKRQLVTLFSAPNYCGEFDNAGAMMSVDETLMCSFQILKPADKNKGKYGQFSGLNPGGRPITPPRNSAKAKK
PP1 inh confirm = PP1 phosphatase inhibitors, confirmation, biochemical, fluorescence, OMFP substrate, triplicate. inhibition, % at 6.7 µM. 1,900 tested, 52% active. purified PP1alpha. shares compounds with PP1 inh. AID 2358, 2010;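 active = mean PP1 inhibition above a set limit taken from the earlier primary screen, cut at about 15% in these data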
PP5 counter = PP5 phosphatase inhibition by PP1 hits, confirmation, counter-screen for PP1 inhibitor project, biochemical, fluorescence, triplicate. shares compounds with PP1 inh. purified PP5c, OMFP fluorescence. inhibition, % at 6.7 µM. 1,900 tested, 4% active;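 active = mean PP5 inhibition over triplicate wells above about 9.5% taken from the earlier PP1 screen, limit read from the data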
Hits are given with their value; 0 = inactive; - = no result shown. This is a sample that favours compounds with a hit; in the whole collection about 2.3% have one here.

SMILES | EBNA-1 inhibitor | PP5 primary | MsrA inh | ZTA counter | MsrA act | PP1 inh | PP1 inh confirm | PP5 counter
CCOc1ccc(S(=O)(=O)NCCC(=O)NCc2ccco2)cc1 | 0 | 0 | 0 | 0 | 0 | 0 | - | -
Cc1cc(NC(=O)CN(C)C)c([N+](=O)[O-])cc1C | 0 | 0 | 0 | 0 | 0 | 0 | - | -
CC(C)=CC(=O)NCC1CCN(C(=O)C(=O)c2cc3ccccc3o2)CC1 | - | - | 0 | - | - | - | - | -
O=C(O)c1cc(-c2ccccc2)n(-c2ccc(Cl)cc2Cl)n1 | 0 | 0 | 0 | 0 | 0 | 38 | 36 | 0
O=C(CCc1ccccc1)N1CCN(S(=O)(=O)c2cccs2)CC1 | 0 | 0 | 0 | 0 | 0 | 0 | - | -
CCOC(=O)c1[nH]nc(C(=O)c2ccc(Br)cc2)c1O | 0 | 0 | 0 | 0 | 0 | 31.1 | 30.4 | 0
COc1cccc(/C=N/Nc2ncnc3scc(-c4ccccc4)c23)c1O | 0 | 0 | 0 | 0 | 0 | 26 | 32 | 0
Cc1csc2nc(SCC(=O)N3CCN(c4ccccc4)CC3)[nH]c(=O)c12 | 0 | 0 | 0 | 0 | 0 | 0 | - | -
COCCN(C(=O)COC(=O)c1cc2c(s1)CCC2)c1c(N)n(Cc2ccccc2)c(=O)[nH]c1=O | 0 | 0 | 0 | 0 | 0 | 17.9 | 0 | 0
CCCCC(=O)NC(c1ccc(Cl)cc1)c1ccc2cccnc2c1O (stereo unspecified) | 0 | 0 | 0 | 0 | 0 | 32 | 21 | 0
Clc1cccc(N2CCN(CCCN3CCN(c4ccccc4)CC3)CC2)c1 | - | - | 0 | - | 0 | - | - | -
O=C(CCCSc1ccccc1)Nc1nc(-c2ccccn2)cs1 | 0 | 0 | 0 | 0 | 0 | 41.1 | 39.4 | 0
O=C(CN1C(=O)NC2(CCCC2)C1=O)OCCOc1cccc(Cl)c1 | 0 | 0 | 0 | 0 | 0 | 18.1 | 0 | 0
C#CCn1c(=NC(=O)c2cc(-c3cccs3)nc3ccccc23)sc2cc(S(N)(=O)=O)ccc21 | 0 | 0 | 0 | 0 | 0 | 20 | 0 | 0
COc1cccc(/C=N/Nc2nc(Nc3ccccc3)nc(-n3nc(C)cc3C)n2)c1O | 0 | 11 | 0 | 0 | 0 | 35 | 36 | 0
Cn1cnc(S(=O)(=O)Nc2ccc(OC(F)(F)F)cc2)c1 | 0 | 0 | 0 | 0 | 0 | 0 | - | -
O=C(NCCc1ccccc1)/C(=C\c1ccc([N+](=O)[O-])cc1)NC(=O)c1ccc(Br)cc1 | 0 | 0 | 0 | 0 | 0 | 18.2 | 21.8 | 0
COc1ccccc1C1CCCN1Cc1nc(-c2ccc(C)s2)oc1C (stereo unspecified) | 0 | 0 | 0 | 0 | 0 | 0 | - | -
COc1ccccc1N1CCN(S(=O)(=O)c2ccc(Cl)s2)CC1 | 0 | 0 | 0 | 0 | 0 | 0 | - | -
O=C1OC(c2ccccc2)c2ccc3ccccc3c21 (stereo unspecified) | 0 | 0 | 0 | 0 | 0 | 19 | 0 | 0
O=C(N/N=C\C=C\c1ccc2c(c1)OCO2)C1COc2cc3ccccc3cc2O1 (stereo unspecified) | 0 | 0 | 0 | 0 | 0 | 0 | - | -
COc1ccc(C(=O)Nc2nc3ccc(OC)cc3s2)cc1 | - | - | 0 | - | 0 | - | - | -
CCc1nc(N2CCN(C(=O)c3ccco3)CC2)c(C#N)c2c1COC(C)(C)C2 | 0 | 0 | 0 | 0 | 0 | 0 | - | -
O=C(Nc1nnc(-c2ccccc2Cl)o1)c1nc2ccccc2s1 | 0 | 0 | 0 | 0 | 0 | 40 | 31 | 0
O=C1CCCC2=C1[C@@]1(O[C@H]3C=CC=CN23)C(=O)N(c2ccccc2)c2ccccc21 | - | - | 0 | - | - | - | - | -
SMILES | EBNA-1 inhibitor | PP5 primary | MsrA inh | ZTA counter | MsrA act | PP1 inh | PP1 inh confirm | PP5 counter
CCOC(=O)c1ccc(CC2SC(N)=NC2=O)cc1 (stereo unspecified) | 0 | 0 | 0 | 0 | 0 | 0 | - | -
COc1ccc(-n2cccc2/C=C2\C(=N)N3N=C(c4ccco4)SC3=NC2=O)cc1 | 0 | 0 | 0 | 0 | 0 | 38 | 30 | 0
Nc1nc2ccc(Cl)cc2cc1C(=O)NC1CC1 | - | - | 0 | - | 0 | - | - | -
O=C(NCc1ccccc1Br)c1cccc2c1C(=O)c1ccc(N3CCOCC3)cc1S2(=O)=O | - | 0 | - | 0 | - | 28 | 37 | 0
COc1cnc(-c2ccccn2)nc1Oc1cccc(Cl)c1 | 0 | 0 | 0 | 0 | 0 | 53 | 46 | 0
COc1ccc(-c2cc(C(=O)NN)n(-c3ccccc3)n2)cc1 | 0 | 0 | 0 | 0 | 0 | 0 | - | -
CC1=C(C(=O)OCc2ccccc2)C(c2ccc(-c3ccccc3)cc2)NC(=O)N1CCCCCC(=O)O (stereo unspecified) | 0 | 0 | 0 | 0 | 0 | 19 | 0 | 0
O=C(COC(=O)/C=C/c1ccc(Br)o1)Nc1ccc2[nH]c(=O)[nH]c2c1 | 0 | 0 | 0 | 0 | 0 | 20.6 | 25.3 | 0
O=C(Nc1nnc(-c2ccc3c(c2)CCCC3)o1)C1COc2ccccc2O1 (stereo unspecified) | 0 | 0 | 0 | 0 | 0 | 37.8 | 37.3 | 0
N#Cc1ccsc1NC(=O)COC(=O)C1=NNC(=O)CC1 | - | 0 | 0 | 0 | 0 | 19 | 0 | 0
O=C(c1ccccc1F)N1CCN(S(=O)(=O)c2ccc(S(=O)(=O)N3CCCCC3)cc2)CC1 | 0 | 0 | 0 | 0 | 0 | 0 | - | -
COC(=O)C1=C(C)N(Cc2cccc(C(F)(F)F)c2)C(=NCC2CC2)NC1c1ccc(F)cc1 (stereo unspecified) | - | - | 0 | - | - | - | - | -
CC(C)CNC(=O)c1ccccc1NC(=O)CN(c1ccccc1)S(=O)(=O)N(C)C | 0 | 0 | 0 | 0 | 0 | 0 | - | -
COc1ccc(S(=O)(=O)NCC(=O)NCCc2ccc(OC)c(OC)c2)cc1 | 0 | 0 | 0 | 0 | 0 | 0 | - | -
CC(=O)C1=C(C)N(Cc2ccc(Br)cc2)C(=S)NC1c1ccc(F)cc1 (stereo unspecified) | - | - | 0 | - | - | - | - | -
Oc1cccc2ccc(/C=C/c3cccs3)nc12 | 0 | 0 | 0 | 0 | 0 | 24 | 19 | 0
O=C1/C(=C\c2ccco2)SC(=S)N1C1CCCCC1 | 0 | 0 | - | 0 | - | 0 | - | -
O=C(O)c1cc(-c2ccc(Cl)cc2)n(-c2cccc(Cl)c2)n1 | 0 | 0 | 0 | 0 | 0 | 50 | 49 | 0
COc1ccc(-c2cc(-c3ccc(Cl)cc3)c(C#N)c(SCC(=O)O)n2)cc1 | 0 | 0 | 0 | 0 | 0 | 48.3 | 27.5 | 0
Cc1ccc(C(=O)OCC(=O)c2ccc(S(=O)(=O)N3CCCCC3)cc2)o1 | 0 | 0 | 0 | 0 | 0 | 66 | 0 | 0
C=CCOc1ccc(NC(=O)C(=O)NCCCn2ccnc2)cc1 | 0 | 0 | 0 | 0 | 0 | 0 | - | -
O=C1CN(C(=O)NCC(=O)N[C@@H](C(=O)O)c2ccccc2)c2ccccc2N1 | 0 | 0 | 0 | 0 | 0 | 18 | 0 | 0
COc1cc(C(=O)Nc2cc(-c3ccccc3)[nH]n2)cc(OC)c1OC | 0 | 0 | 0 | 0 | 0 | 19.8 | 17.4 | 0
